A short description of assay [1]: qHTS assay to identify small molecule antagonists of the thyroid receptor (TR) signaling pathway - cell viability counter screen (AID 743064). Also: nearly all actives have a fitted effect of over 50% in size. Also: potency is read from the fitted curve at half-maximal effect. The gist of the method:
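GH3.TRE-Luc rat pituitary cells dosed after 4 hr plating, co-stimulated with T3 at 1 nM final, incubated 23.5 h at 37 C. Viability measured in the same wells by CellTiter-Fluor fluorescence after 30 min further at 37 C.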
Background: qHTS replaces the single test concentration by a dilution series.

A short description of assay [2]: qHTS assay to identify small molecule antagonists of the thyroid receptor (TR) signaling pathway (AID 743065). Also: potency is read from the fitted curve at half-maximal effect; nearly all actives have a fitted effect of over 55% in size. The gist of the method:
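GH3.TRE-Luc rat pituitary cells (two TREs driving luciferase) were dosed with compound, then stimulated with 1 nM T3 (final) for 23.5 h at 37 C. ONE-Glo luminescence was the read-out, with CellTiter-Fluor fluorescence as the cytotoxicity counter-screen.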

Assay [3] addresses Aromatase (Homo sapiens) (UniProt P11511). Briefly: qHTS assay to identify aromatase inhibitors (AID 743083). Also: nearly all actives have a fitted effect of over 55% in size. Also: potency is read from the fitted curve at half-maximal effect.
Assay [4] in a line: qHTS assay to identify small molecule antagonists of the estrogen receptor alpha (ER-alpha) signaling pathway - cell viability counter screen (AID 743074; calls by dose curve; also: nearly all actives have a fitted effect of over 45% in size; also: potency is read from the fitted curve at half-maximal effect).
The subject of assay [5] is thyroid hormone receptor (rat, GH3 cells). The experiment in a line: qHTS assay to identify small molecule agonists of the thyroid receptor (TR) signaling pathway (AID 743066; calls by dose curve).
Assay [6] deals with Estrogen receptor (Homo sapiens) (UniProt P03372). Briefly: qHTS assay to identify small molecule antagonists of the estrogen receptor alpha (ER-alpha) signaling pathway (AID 743069; active = well fitted curve in the direction sought with a large enough effect in the signal ratio in the repeat runs, not every such curve was filed as active; inconclusive = weak or mixed curves, or effect the other way; inactive = no such curve, though single readings can be large or run the other way; the % refers to the signal ratio; also: potency is read from the fitted curve at half-maximal effect). The gist of the method: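 In this cell-based reporter format, GripTite HEK293 cells harbouring ER-alpha-UAS-bla were grown overnight with 2% charcoal-stripped FBS, dosed with DMSO-dissolved compounds, then challenged with 17beta-estradiol. After 18 hr at 37C, beta-lactamase activity was detected by FRET fluorescence.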
Chain of Estrogen receptor (Homo sapiens) (P03372 whole entry, looked up): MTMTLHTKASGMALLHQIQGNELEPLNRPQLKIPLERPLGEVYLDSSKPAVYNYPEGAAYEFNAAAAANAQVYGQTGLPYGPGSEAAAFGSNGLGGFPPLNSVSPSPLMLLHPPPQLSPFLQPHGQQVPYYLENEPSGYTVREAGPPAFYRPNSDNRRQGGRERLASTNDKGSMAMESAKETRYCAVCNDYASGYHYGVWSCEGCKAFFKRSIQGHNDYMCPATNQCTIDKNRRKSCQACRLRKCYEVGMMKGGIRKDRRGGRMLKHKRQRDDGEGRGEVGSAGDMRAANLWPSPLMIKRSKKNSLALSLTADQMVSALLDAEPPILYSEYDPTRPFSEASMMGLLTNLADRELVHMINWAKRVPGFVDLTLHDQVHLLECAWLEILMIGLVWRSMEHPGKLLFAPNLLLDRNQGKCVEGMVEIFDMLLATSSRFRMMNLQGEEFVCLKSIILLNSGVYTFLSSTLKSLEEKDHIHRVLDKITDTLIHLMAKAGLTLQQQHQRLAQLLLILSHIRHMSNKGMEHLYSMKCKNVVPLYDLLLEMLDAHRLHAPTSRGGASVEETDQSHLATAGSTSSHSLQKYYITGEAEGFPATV

The target is the same in assay [7]. The experiment in a line: qHTS assay to identify small molecule agonists of the estrogen receptor alpha (ER-alpha) signaling pathway (AID 743075; calls by dose curve; also: potency is read from the fitted curve at half-maximal effect).
For assay [8] the target is unchanged. The experiment in a line: qHTS assay to identify small molecule agonists of the estrogen receptor alpha (ER-alpha) signaling pathway using the BG1 cell line (AID 743079). Also: nearly all actives have a fitted effect of over 20% in size. The note with it: BG1Luc4E2 cells, ERE-luciferase agonist, 22 h; activation: at 70.3 µM (top of the series).
The nature of assay [9]: qHTS assay to identify small molecule antagonists of the estrogen receptor alpha (ER-alpha) signaling pathway using the BG1 cell line (AID 743080; calls by dose curve;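 also: BG1 cells stimulated with 17beta-estradiol alongside compound; nearly all actives have a fitted effect of over 25% in size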; also: potency is read from the fitted curve at half-maximal effect). A digest of the protocol: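 Luciferase inhibition measured with ONE-Glo after 30 min at RT in BG1Luc4E2 cells given test compounds and 17beta-estradiol for 21.5 h at 37 C; CellTiter-Fluor viability read in the same wells beforehand.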

Assay [10] can be described thus: qHTS assay to identify small molecule antagonists of the estrogen receptor alpha (ER-alpha) signaling pathway using the BG1 cell line - cell viability counter screen (AID 743081).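 Also: compound given together with 17beta-estradiol as the ER stimulus; nearly all actives have a fitted effect of over 45% in size.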 Also: potency is read from the fitted curve at half-maximal effect.

Each structure is given as a SMILES string. Calls of active or inactive are those of the source. Unless noted, calls follow the shape of the dose curve; as a rule, active = well fitted curve in the direction sought with a large enough effect in the repeat runs; inconclusive = weak or mixed curves; inactive = no such curve, though single readings can be large; an effect the other way counts as inactive or inconclusive.

The values that follow come from PubChem BioAssay (Tox21).

Chain of Aromatase (Homo sapiens) (P11511 whole entry, looked up): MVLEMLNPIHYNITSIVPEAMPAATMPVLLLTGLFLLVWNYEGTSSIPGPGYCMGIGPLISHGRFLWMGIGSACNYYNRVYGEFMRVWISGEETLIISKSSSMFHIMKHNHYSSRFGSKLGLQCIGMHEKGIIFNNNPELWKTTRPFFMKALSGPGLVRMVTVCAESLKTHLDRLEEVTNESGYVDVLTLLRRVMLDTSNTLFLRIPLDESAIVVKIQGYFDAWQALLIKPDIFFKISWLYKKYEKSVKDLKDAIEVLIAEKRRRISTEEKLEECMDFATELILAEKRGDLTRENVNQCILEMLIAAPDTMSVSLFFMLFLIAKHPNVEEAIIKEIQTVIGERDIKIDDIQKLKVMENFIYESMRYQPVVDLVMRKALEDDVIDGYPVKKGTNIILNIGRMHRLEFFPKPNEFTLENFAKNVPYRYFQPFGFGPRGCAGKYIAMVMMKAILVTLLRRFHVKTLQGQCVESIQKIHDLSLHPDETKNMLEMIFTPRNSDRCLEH

For `CC[C@@H](C(=O)[C@@H](C)[C@@H](O)[C@H](C)[C@@H]1O[C@@H]([C@@H](CC)C(=O)O)CC[C@@H]1C)[C@H]1O[C@]2(C=C[C@@H](O)[C@]3(CC[C@@](C)([C@H]4CC[C@](O)(CC)[C@H](C)O4)O3)O2)[C@H](C)C[C@@H]1C`, the Potency in [1] and in [2] was 0.668 µM (active) in each case. Besides, the Potency entry in assay [3] was “inactive”.

Take `CSc1nc2cc(Oc3cccc(Cl)c3Cl)c(Cl)cc2[nH]1`: the Potency in assay [1] was 13.3 µM (active); in assay [2], 8.41 µM (active); in [4], 23.9 µM (active); in assay [3], 23.7 µM (active).

As to `CO[C@H]1O[C@@H]2O[C@@]3(C)CC[C@H]4[C@H](C)CC[C@@H]([C@H]1C)[C@@]24OO3`, the Potency entry in assay [1], in [5], in assay [6], in assay [4], in assay [7] and in assay [8] was “inactive” in each case. The Potency entry in assay [9], in [10] and in [3] was “inactive” throughout.

As to `O=[N+]([O-])c1c(Cl)cccc1-c1c[nH]cc1Cl`, the results for the Potency in assay [1], in assay [2] and in assay [7] were 29.8 µM (active), 26.6 µM (active) and 4.77 µM [inconclusive] (active), respectively.

Consider `CCN(CC)c1ccc(C(=C2C=CC(=[N+](CC)CC)C=C2)c2ccccc2)cc1`, for which the Potency in [1] is 0.335 µM (active); in assay [2], 0.335 µM (active); in assay [4], 4.77 µM (active); in [3] it was 3.35 µM (active).

In the case of `C=C1C(=C/C=C2\CCC[C@]3(C)[C@@H]([C@H](C)CCCC(C)(C)O)CC[C@@H]23)C[C@@H](O)C[C@@H]1O`, the Potency in assay [1] is 23.7 µM (active); in assay [2] it was 13.3 µM (active); in assay [4] it was 23.9 µM (active); in [9] it was 29.8 µM (active); in [10], 2.37 µM (active). Besides, the Potency result in assay [7] and in assay [3] was “inactive” in each case.

On to `Cc1cc(/C=C/c2ccc3cc(N(C)C)ccc3[n+]2C)c(C)n1-c1ccccc1`, for which the Potency in assay [1] was 6.39 µM (active); in assay [2] it was 4.03 µM (active); in assay [10], 11.4 µM (active); in [3], 7.17 µM (active).

For `CCN(CC)CCOc1ccc(-c2nc3cc(Cl)ccc3s2)cc1`, the Potency in assay [1] was 8.41 µM (active); in [2], 6.68 µM (active). Moreover, the Potency result in assay [4], in assay [7], in [10] and in assay [3] was “inactive” in each case.

For `CCCCC(=O)OCC(=O)[C@]1(O)Cc2c(O)c3c(c(O)c2[C@@H](O[C@H]2C[C@H](NC(=O)C(F)(F)F)[C@H](O)[C@H](C)O2)C1)C(=O)c1c(OC)cccc1C3=O`, the Potency in assay [1] is 9.44 µM (active); in assay [2] it was 5.96 µM (active); in assay [10], 23.7 µM (active). Besides, the Potency entry in [4] and in assay [3] was “inactive” each time.

For `CN1CCN(CCCN2c3ccccc3Sc3ccccc32)CC1`, the Potency was 13.3 µM (active) in [1] and 23.7 µM (active) in assay [2]. Besides, the Potency entry in assay [4], in assay [7], in [8] and in [9] was “inactive” in each case.

`CC[C@]1(O)CC2CN(CCc3c([nH]c4ccccc34)[C@@](C(=O)OC)(c3cc4c(cc3OC)N(C)[C@H]3[C@@](O)(C(N)=O)[C@H](O)[C@]5(CC)C=CCN6CC[C@]43[C@@H]65)C2)C1` (stereo partly specified): the results for the Potency in [1], in [2] and in [9] were 0.335 µM (active), 0.168 µM (active) and 0.15 µM (active), respectively. In addition, the Potency entry in assay [8] and in [3] was “inactive” in each case.

Turning to `CC(=O)c1ccc2c(c1)N(CCCN1CCN(CCO)CC1)c1ccccc1S2`, the Potency in assay [1] and in assay [2] was 13.3 µM (active) throughout. In addition, the Potency entry in assay [4] and in assay [9] was “inactive” each time.

Take `OCCN1CCN(CC/C=C2/c3ccccc3Sc3ccc(Cl)cc32)CC1`: the Potency in assay [1] was 10.1 µM (active); in assay [2], 11.4 µM (active). Besides, the Potency entry in [4], in [10] and in assay [3] was “inactive” in each case.

In the case of `CC1(S(=O)(=O)O)CC(=O)c2ccccc2C1=O` (stereo unspecified), the figures for the Potency in assay [1], in [2] and in assay [3] were 13.3 µM (active), 13.3 µM (active) and 26.6 µM (active), respectively. In addition, the Potency entry in [4] and in assay [10] was “inactive” throughout.

Take `C=C1CC[C@H](O)CC1=C/C=C1\CCC[C@]2(C)[C@@H]([C@H](C)CC[C@@H](O)C(C)(C)O)CC[C@@H]12`: the values for the Potency in [1], in assay [2] and in [6] were 26.6 µM (active), 16.8 µM (active) and 21.3 µM [inconclusive] (active), respectively. Besides, the Potency entry in [7], in assay [10] and in [3] was “inactive” each time.

In the case of `CCCCCCCC(=O)CC[C@@H]1[C@@H](C/C=C\CCCC(=O)OC(C)C)[C@@H](O)C[C@H]1O`, the Potency in assay [1] is 21.1 µM (active); in assay [2], 16.8 µM (active); in [4] it was 26.8 µM (active). Moreover, the Potency result in [7], in assay [8], in [9] and in assay [10] was “inactive” in each case.

On to `COc1ccc(C2NC(=S)N3C(c4ccc(OC)c(OC)c4)NC(=S)N23)cc1OC` (stereo unspecified), for which the Potency is 0.188 µM (active) in [1], 0.0841 µM (active) in assay [2] and 0.168 µM (active) in assay [3]. The Potency entry in assay [4], in [7], in [8] and in assay [10] was “inactive” in each case.

In the case of `CN1CCN(CCC=C2c3ccccc3Sc3ccc(S(=O)(=O)N(C)C)cc32)CC1`, the Potency is 13.3 µM (active) in assay [1] and 8.41 µM (active) in assay [2]. Besides, the Potency result in assay [6], in assay [7], in assay [8] and in [9] was “inactive” in each case.

As to `C/C=C1\NC(=O)[C@H]2CSSCC/C=C/[C@H](CC(=O)N[C@H](C(C)C)C(=O)N2)OC(=O)C(C(C)C)NC1=O` (stereo partly specified), the Potency in assay [1] was 0.0119 µM (active); in assay [2], 0.0168 µM (active); in assay [4] it was 6.74 µM (active); in [7], 15.1 µM [inconclusive] (active); in [9], 0.0531 µM (active); in assay [3], 0.0094 µM (active).

`O=C(Nc1ccc(Br)cc1)c1cc(Br)c(Br)s1`: the Potency in assay [1] was 18.8 µM (active); in [2], 13.3 µM (active). The Potency entry in assay [7], in [10] and in assay [3] was “inactive” each time.

Turning to `O=C1CSC2(CCN(CCCN3c4ccccc4Sc4ccc(Cl)cc43)CC2)N1`, the Potency in assay [1] and in assay [2] was 10.6 µM (active) each time. For the same molecule, the Potency entry in assay [7] is “inactive”.

Turning to `O=C(O[C@H]1CN2CCC1CC2)N1CCc2ccccc2[C@@H]1c1ccccc1`, the Potency in assay [1] and in assay [2] was 23.7 µM (active) throughout. The Potency result in [4], in [10] and in [3] was “inactive” in each case.

For `C=C1CC[C@H](O)CC1=C/C=C1\CCC[C@]2(C)[C@@H]([C@H](C)CCCC(C)(C)O)CC[C@@H]12`, the Potency was 11.9 µM (active) in assay [1], 6.68 µM (active) in assay [2] and 23.9 µM (active) in assay [4]. For the same molecule, the Potency result in [7], in assay [10] and in assay [3] was “inactive” throughout.
